This is a sample that favours compounds with a hit; in the whole collection about 3.2% have one here.
INS-1E GSIS act: GLuc luminescence reporter in INS-1E cells, primary screen for activators of glucose-dependent secretion of insulin | INS-1E GLuc reporter insulin secretion, 2-3 h | activation, % at 16.6 µM | hit rate 0.61% among 370,000 | AID 743287, 2014;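 active = lowest replicate activation of at least 40%, so every replicate reaches that level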;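 note: 0% = median of neutral control wells and 100% = median of IBMX positive control wells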
ERAP1 inh: human ERAP1 aminopeptidase inhibitors, primary screen, biochemical, single point, plate reader. inhibition, % at 10.7 µM. hit rate 0.15% among 340,000. recombinant ERAP1, Leu-AMC fluorescence, 60 min. AID 652197, 2013. Endoplasmic reticulum aminopeptidase 1 (Homo sapiens), Q9NZ08;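 active = mean replicate inhibition of at least 30%, or all replicates individually reaching that 30% level; inactive = mean below 30% and not every replicate reaching it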;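 note: 0% = neutral control wells and 100% = L-leucinethiol positive control wells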
Target sequence (Q9NZ08 whole entry, looked up): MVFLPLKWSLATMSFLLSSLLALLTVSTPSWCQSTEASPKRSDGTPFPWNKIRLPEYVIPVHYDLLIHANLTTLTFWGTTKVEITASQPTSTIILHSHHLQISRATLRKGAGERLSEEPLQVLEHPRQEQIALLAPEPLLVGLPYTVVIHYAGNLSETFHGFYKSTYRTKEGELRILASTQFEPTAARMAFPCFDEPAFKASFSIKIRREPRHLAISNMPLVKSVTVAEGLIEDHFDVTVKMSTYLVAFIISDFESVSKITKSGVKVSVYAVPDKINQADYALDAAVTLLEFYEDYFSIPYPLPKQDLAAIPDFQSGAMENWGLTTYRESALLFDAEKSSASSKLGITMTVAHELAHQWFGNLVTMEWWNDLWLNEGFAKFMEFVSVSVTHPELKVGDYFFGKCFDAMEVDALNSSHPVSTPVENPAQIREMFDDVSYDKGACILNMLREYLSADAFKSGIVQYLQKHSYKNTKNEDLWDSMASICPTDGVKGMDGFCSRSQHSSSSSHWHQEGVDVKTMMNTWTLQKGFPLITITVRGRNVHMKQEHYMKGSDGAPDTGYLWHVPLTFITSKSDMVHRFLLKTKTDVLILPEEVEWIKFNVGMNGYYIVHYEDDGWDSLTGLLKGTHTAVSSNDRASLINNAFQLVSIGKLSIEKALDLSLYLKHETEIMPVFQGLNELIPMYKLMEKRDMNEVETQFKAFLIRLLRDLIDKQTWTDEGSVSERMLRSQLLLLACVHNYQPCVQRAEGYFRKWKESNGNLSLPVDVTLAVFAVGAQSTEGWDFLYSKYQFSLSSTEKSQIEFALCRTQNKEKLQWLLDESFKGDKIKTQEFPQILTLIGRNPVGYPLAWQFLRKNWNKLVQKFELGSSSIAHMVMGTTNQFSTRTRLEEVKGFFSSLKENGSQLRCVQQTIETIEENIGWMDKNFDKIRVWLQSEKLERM
rRNA inh HTS: reduced GFP signal of wild-type E. coli, primary screen, bacterial rRNA inhibitor project, GFP/RFP fluorescence, OD600, single point; E. coli WT GFP vs humanized-ribosome RFP mutants, 24 h; hits give low values; DMSO median 0, no signal -100; GFP signal change (wild-type ribosome), % (no concentration beside the values); hit rate 1.6% among 350,000; AID 720706, 2013;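 active = significant combined selectivity score with lowered wild-type GFP, culture density cut under 30%, mutant RFP and density less affected; inactive = any of these conditions unmet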
CaV13 FRET inh: Disruptors of the CACNA1D IQ motif to Ca2+-dependent inactivation inhibitor domain association, primary screening, Förster resonance energy transfer in intact living …; AID 743397; HEK cells, CFP/YFP FRET ICDI-IQ, plate reader, 10 min; percent FRET-ratio fall versus neutral wells; hit rate 0.098% among 340,000; inhibition, % at 12.3 µM;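 active = mean replicate inhibition of at least 30% and at least 1% of replicates passing that level; inconclusive = only one of the two criteria is met; inactive = neither criterion is met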;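 note: 0% = median of the neutral control wells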
DENV2 CPE: inhibitors of DENV2 cytopathic effect, primary screen, cell-based, plate reader, single concentration; CPE inhibition, % at 9.99 µM; hit rate 1.7% among 350,000; DENV2-infected cells, cytopathic effect rescue; in the data active = CPE inhibition above about 20%, passing the limit was not always enough; inconclusive = no clear call, values can overlap the other calls; tested in BHK-21 cells;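 note: 0% = median of neutral control wells and 100% = median of positive control wells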
PGC1a acetyl inh: inhibitors of PGC1a acetylation signal, primary screen, cell-based, U2OS, AlphaScreen, inhibitor mode; inhibition, % at 15.6 µM; hit rate 0.17% among 350,000; AlphaScreen anti-acetyl-lysine; with virally co-expressed GCN5 acetyltransferase; AID 651687, 2012;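 active = every replicate shows inhibition of at least 40%; inconclusive = mean inhibition at least 40% but some replicate below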;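 note: 0% = neutral control wells and 100% = positive control wells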
* hit, by the source's call; ? = inconclusive; . = no result shown.

SMILES	INS-1E GSIS act	ERAP1 inh	rRNA inh HTS	CaV13 FRET inh	DENV2 CPE	PGC1a acetyl inh
Cc1cccc(-c2ccc([C@H]3[C@H](CO)N4C(=O)CN(C(=O)Cc5ccccn5)C[C@@H]34)cc2)c1	7.6	5.7	-0.7	.	16.6	5.0
C[C@H]1CN([C@@H](C)CO)C(=O)c2c(c3ccccc3n2C)-c2ccccc2CO[C@@H]1CN(C)C(=O)Nc1cccc(Cl)c1Cl	-20.1	0.4	1.9	.	3.3	.
COc1ccccc1C#Cc1ccc([C@H]2[C@H](C#N)N(C(=O)C3CCC3)[C@H]2CO)cc1	-14.2	1.7	-12.7	.	-0.1	30.7
Cc1ccc(CN2C(=O)CCC2C(=O)NCCN2CCN(c3cccc(Cl)c3)CC2)cc1 (stereo not given)	-40.0	30.6*	-32.0	-4.3	5.8	8.4
Cc1oc(-c2ccc(Cl)cc2)cc1C(=O)/C(C#N)=C/Nc1ccccc1	-14.5	-0.9	-25.3*	-4.9	-1.6	.
Cc1ccc2c(c1)-n1c(nc3ccc(C)cc3c1=O)C(Cc1ccc(O)cc1)NC2=O (stereo not given)	.	-2.2	-4.9	-5.8	33.2*	.
COc1ccc2c3c([nH]c2c1)[C@H](CO)N(Cc1ccccc1F)CC31CN(C(=O)C2CCCC2)C1	2.2	2.1	-6.3	.	23.9*	.
CCCNC(=O)N[C@H]1C=C[C@H](CC(=O)NC2CCC2)O[C@H]1CO	0.3	4.7	0.0	.	26.2*	13.0
CC1(C)CC(=O)C2=C(C1)OC(N)=C(C#N)[C@@H]2c1ccccc1[N+](=O)[O-]	-21.1	-5.3	5.9	178.8*	?	10.5
Cc1cc(NC(=O)COC(=O)c2ccccc2NCCO)no1	4.2	-0.6	-3.7	-6.7	7.6	9.6
CN1CCN(C(=O)c2cccc(-c3cnc4cnc(-c5ccccc5Oc5ccccc5)cn34)c2)CC1	42.1*	0.8	-22.6	-4.8	2.3	.
Cc1ccc(C)c(NC(=O)C2CC(O)CN2C(=O)OCc2ccccc2)c1 (stereo not given)	.	.	.	-2.9	.	9.3
CN1CCN(C(=O)C[C@H]2C[C@@H]3c4cc(NC(=O)Nc5ccccc5F)ccc4O[C@@H]3[C@@H](CO)O2)CC1	-0.5	.	0.4	.	.	1.0
CCCCCCCCN1C(=O)[C@H](CC(=O)N2CCCCC2)C[C@@]2(C(=O)OC)CC(C)(C)CC=C12	81.3*	-1.6	.	-14.7	-10.5	.
CCOc1ccc2nc(N/C(N)=N/C(=S)Nc3ccc(C)c(C)c3)nc(C)c2c1	-5.8	-5.5	4.7	-5.2	108.1*	.
Cc1noc(C)c1NC(=O)N(C)C[C@@H]1OCCCC[C@H](C)Oc2ccc(NS(=O)(=O)c3ccc(Cl)cc3)cc2C(=O)N([C@@H](C)CO)C[C@H]1C	0.8	-4.3	-3.9	.	-5.7	-7.2
Cc1ccc2c(CC(=O)OC(C)C(=O)Nc3ncc(Cl)cc3Cl)coc2c1 (stereo not given)	-16.8	-0.1	-19.9	-4.3	78.7*	7.7
Cc1nnn(-c2nonc2N)c1C(=O)N/N=C/c1cccc2ccccc12	85.8*	.	.	-3.5	.	.
N#C[C@H]1[C@@H](c2ccc(C#CC3CCCC3)cc2)[C@H](CO)N1S(=O)(=O)c1ccccc1	-2.5	3.7	-15.1	.	20.9*	-0.5
COc1ccc(CN2C[C@H](C)[C@@H](OC)CN(C)C(=O)c3ccc(NC(=O)C4CC4)cc3OC[C@@H]2C)cc1	-14.6	-6.9	1.3	.	-11.0	-0.5
C[C@H]1CN([C@@H](C)CO)C(=O)c2cc(NS(=O)(=O)c3cccs3)ccc2O[C@@H]1CN(C)S(=O)(=O)c1cccs1	-4.3	.	-4.2	.	.	-2.0
CO[C@@H]1CN(C)C(=O)c2cc(NS(=O)(=O)CC(F)(F)F)ccc2OC[C@H](C)N(CCC(F)(F)F)C[C@H]1C	1.2	4.2	-0.7	.	-2.3	5.2
O=C(c1ccccc1F)N1CC[C@@H]2[C@H](CO)Nc3ccc(C#Cc4ccc(F)cc4)cc3[C@@H]21	11.6	.	-6.9	.	25.9*	1.0
COc1cc(-c2cnc3c(NC(C)=O)cc(-c4ccccc4CN(C)C)cn23)cc(OC)c1OC	-11.3	14.1	2.6	5.7	24.9*	-50.3
Cc1cc(Br)ccc1OCc1nnc(-c2ccccc2)o1	17.9	-4.4	1.9	-5.3	-7.8	-0.7
SMILES	INS-1E GSIS act	ERAP1 inh	rRNA inh HTS	CaV13 FRET inh	DENV2 CPE	PGC1a acetyl inh
CC(=O)Nc1ccc(S(=O)(=O)N2CCN(C(=O)C(=O)c3cccc(C(F)(F)F)c3)CC2)cc1	-32.0	5.0	-13.1*	-8.4	5.1	.
O=C(C[C@H]1CC[C@H](NC(=O)c2ccncc2)[C@@H](CO)O1)Nc1ccc(-c2ccccc2)cc1	.	-0.1	.	.	4.7	-0.5
Cc1cc(C(=O)Nc2cccc3c2O[C@H](CN(C)Cc2ccc(C(=O)O)cc2)[C@H](C)CN([C@H](C)CO)C3=O)n(C)n1	4.0	-0.7	3.8	.	45.7*	6.6
Cc1ccc(S(=O)(=O)N(C)C[C@@H]2Oc3ccc(NC(=O)Nc4ccc(C(F)(F)F)cc4)cc3CC(=O)N([C@@H](C)CO)C[C@H]2C)cc1	-2.5	-2.9	4.7	.	28.0*	7.1
COC(=O)[C@@H]1[C@@H](CO)[C@@H]2Cn3c(ccc(-c4ccccc4OC)c3=O)[C@@H]2N1CC1CCOCC1	7.9	-0.3	-2.4	.	4.9	.
O=C(N/N=C/C1CC=CCC1)c1ccccc1O (stereo not given)	.	.	.	-5.0	.	-17.3
O=C(Nc1ccc(O)cc1)c1ccc2c(c1)C(=O)N(Cc1cccnc1)C2=O	22.0	3.2	8.4	-3.4	22.4*	-2.3
C[C@@H]1CCCCO[C@@H](CN(C)Cc2ccc(C(F)(F)F)cc2)[C@@H](C)CN([C@H](C)CO)C(=O)c2cc(NC(=O)C3CCCCC3)ccc2O1	-3.5	.	3.7	.	31.4*	-1.0
O=C(ON=C1CCN(S(=O)(=O)c2ccccc2)CC1)c1ccc(F)cc1	.	.	.	-3.3	.	4.2
C[C@@H]1CN([C@@H](C)CO)C(=O)c2cc(NS(=O)(=O)c3cccs3)ccc2O[C@@H](C)CCCCO[C@H]1CN(C)Cc1ccc2c(c1)OCO2	-7.0	.	-1.8	.	36.6*	15.0
COc1ccc2c3c([nH]c2c1)[C@H](CO)N(C(=O)C1CCCCC1)CC31CCN(Cc2nccs2)CC1	2.4	1.4	-0.6	.	6.5	-6.8
Cn1nc(C(=O)NNC(=O)COc2ccccc2)c2ccccc2c1=O	1.6	5.7	12.6	-17.9	?	.
O=C(Nc1ccccc1)N1CCCCN2[C@H](CO)[C@@H](c3ccc(Br)cc3)[C@@H]2C1	-22.1	-0.5	-9.6	.	-8.3	-16.7

Assay outcomes (PubChem)
